Compounds with a hit are over-represented: about 3% of the library has one in this group of screens.
PMP22 txn prim = modulators of PMP22 gene transcription in S16 Schwann cells. Potency, µM (titrated, usually from 57.5 µM), hits mostly inhibitors. S16 Pmp22-F2sN Schwann cells, FLuc/NLuc coincidence luminescence, 24 h. 43,000 compounds, 2% hits; active means clear falling dose curves in both reporters; inconclusive means both reporters move, but less clearly or upward; inactive means either reporter flat; the % is the NLuc reporter signal
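qHTS, 1536-well. Cells seeded, compounds added by pin tool, 24 h 37C. Nano-Glo reagent 1 (lysis/FLuc), 10 min RT, read; Stop&Glo, 10 min RT, read NLuc.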
OvCa metastasis = blocks SKOV3ip1 adhesion and invasion in omental model. SKOV3ip1-GFP adhesion/invasion on 3D omental model, fluorescence. Potency, µM (highest dose often 45.8 µM), hits mostly inhibitors. 46,000 compounds, 0.1% hits. AID 1963576; further: nearly all actives have a fitted effect of over 65% in size
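qHTS, 4-pt dose (0.36-46 umol/L); SKOV3ip1-GFP, 1,200 cells/well, no FBS; primary omental fibroblast/mesothelial co-culture 48 h pre-grown; 2 h RT + 16 h 37 C; PBS wash, 4% PFA; GFP count 488/509 nm.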
S16 viability = toxic to S16 Pmp22-F2sN Schwann cells. S16 Pmp22-F2sN Schwann cells (luciferase reporters placed in the Pmp22 gene) viability, CellTiter-Glo, 24 h. Potency, µM (titrated, usually from 57.5 µM), usual class: cytotoxic. 43,000 compounds, 0.48% hits. AID 1508642; further: nearly all actives have a fitted effect of over 65% in size
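Luminescence from CellTiter-Glo, read by CCD camera after a 15 min room-temperature incubation, served as the viability signal. Reporter Schwann cells (S16 Pmp22-F2sN) had been treated with pin-transferred compounds for 24 h at 37C.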
mTORC1 inh = reduces mTORC1 signaling in Tsc2 and p53 null MEF cells; 44,000 compounds, 0.78% hits; Tsc2-/- p53-/- MEF, phospho-rpS6 immunofluorescence/PI, 24 h; AID 493208; Potency, µM (highest dose often 38.3 µM), hits mostly inhibitors; further: nearly all actives have a fitted effect of over 50% in size
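Cell-based qHTS: Tsc2-/- p53-/- MEF, 24 h cpd, 37 °C; fix/perm, anti-phospho-S6 Alexa-488 + PI; Acumen 488 nm scan; pS6/PI ratio, % positive cells; rapamycin 7.5 nM = inhibition ref; PI count = viability.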
p53null 32C kill = selectivity test: cytotoxicity in p53 null cells, permissive temperature | H1299-neo p53 null cells, ATP luminescence, 24 h, 32C | Potency, µM (doses to about 46.1 µM), usual class: cytotoxic | 55,000 compounds, 0.62% hits | AID 903; further: nearly all actives have a fitted effect of over 55% in size
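H1299-neo (p53 null) cells, 600/well, treated 24 h at 32C with compound up to 46 uM; ATPlite luminescence viability, normalized to DMSO and 100 uM tamoxifen; AC50 by Hill fit.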
p53null 39C tox = selectivity test: cytotoxicity in p53 null cells, nonpermissive temperature; H1299 p53-null (neo) cells, 39C, ATPlite viability, 24 h; Potency, µM (highest dose often 46.1 µM), actives largely listed as cytotoxic; 55,000 compounds, 0.97% hits; AID 904; further: nearly all actives have a fitted effect of over 50% in size
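Following overnight plating at 37C (600 cells/well), H1299-neo or H1299-p53A138V cells are dosed up to 46 uM. Incubation lasts 24 hr at 39C before ATP detection.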
Numbers stand for hits; 0 = inactive; ? = inconclusive; - = no result given. Unless noted, the call rests on the fitted dose curve; in most records, active means well fitted curve in the direction sought with a large enough effect; inconclusive means small, poorly fitted or top-dose-only effect, or another doubt; inactive means no such curve, though single readings can be large; an effect the other way counts as inactive or inconclusive.

SMILES | PMP22 txn prim | OvCa metastasis | S16 viability | mTORC1 inh | p53null 32C kill | p53null 39C tox
CCN(CC)CCn1c(=N)n(CCOc2ccccc2Cl)c2ccccc21 | ? | ? | 28.2µM | 5.85µM | 0 | 3.16µM
Cc1ccc(C(=O)CSc2nc3cc(C(=O)NC4CCCC4)ccc3c(=O)n2CC2CCCO2)cc1 (configuration not stated) | 0 | 0 | ? | 0 | 0 | 0
COc1ccc(-n2nc3c(N4CCC(C(=O)NCCc5ccccc5)CC4)nnc(C)c3c2C)cc1 | 0 | 0 | 0 | 0 | 0 | 0
O=C1CC(c2nc3ccccc3n2CCCCOc2ccccc2)CN1c1ccccc1Cl (configuration not stated) | ? | 0 | 0 | 0 | ? | 13µM
O=C1CC(c2ccccc2)Cc2[nH]c(=O)c(-c3nc(-c4ccc(Cl)cc4)cs3)cc21 (configuration not stated) | 0.75µM | 0 | ? | 5.8µM | 0 | 0
COC(=O)c1cc(NC(=O)Cn2ncc3c([nH]c4ccccc43)c2=O)cc(C(=O)OC)c1 | 0 | 0 | 0 | 0 | 0 | 0
CC(=O)N1CCCc2cc(S(=O)(=O)N(CCN(C)C)Cc3ccccc3)ccc21 | 0 | 0 | 0 | 0 | 0 | 10µM
COc1cc(/C=C(\C#N)c2nc3ccc(C)cc3[nH]2)ccc1OC(C)C | 0 | 0 | 0 | 0 | 0 | 0
FC(F)(F)c1cccc(N2CCN(c3ncnc4c3nc3n4CCCC3)CC2)c1 | 13µM | 0 | ? | 0 | 0 | 0
COc1ccc2c(c1)CC[C@H]1[C@@H]2CC[C@]2(C)[C@@H](NCCCCCCN3C(=O)C=CC3=O)CC[C@H]12 | - | 0 | - | - | - | -
COc1ccccc1-c1cccc(-c2c(O)c3cc(C#N)c(Cl)cc3[nH]c2=O)c1 | - | 0 | - | - | - | -
CCOC(=O)c1ccc(NC(=O)Nc2ccc3c(c2)OCCO3)cc1 | - | - | - | - | 0 | 0
CCOc1ccc(/C=C/c2nc3ccccc3n2S(=O)(=O)c2ccc(Br)cc2)cc1 | 0 | 0 | 0 | 0 | 12.6µM | 7.94µM
C/C(=N\Nc1nc2ccccc2[nH]1)c1cc2ccccc2o1 | - | - | - | - | 10µM | ?
CCOc1ccc(NC(=O)NCCN2CCN(c3cc(Cl)ccc3C)CC2)cc1 | ? | 0 | 0 | 0 | 0 | 0
O=S(=O)(Nc1ccc2oc3c(c2c1)CCCC3)c1cc(Cl)ccc1Cl | 0 | 0 | 0 | 0 | 0 | 0
COc1ccc(/C=C\c2onc(C)c2S(=O)(=O)N2CCC(C(=O)Nc3ccc(Cl)cc3)CC2)cc1 | 0 | 0 | 0 | 0 | 0 | 10µM
CCC1=Nc2cc(C(=O)NC3CCCC3)ccc2Sc2ccc(Br)cc21 | 10µM | 0 | ? | 0 | 0 | ?
Cc1csc2nc(-c3cccc(NC(=O)c4ccccc4F)c3)cn12 | ? | 0 | ? | 0 | ? | 11.2µM
CS(=O)(=O)c1oc(-c2ccc(F)cc2)nc1S(=O)(=O)c1ccc(Cl)cc1 | 4.5µM | 0 | 5.6µM | ? | ? | ?
COc1ccc(/C=C/C(=O)Nc2ccc3nc4c(c(Nc5ccc(OC)c(OC)c5)c3c2)CCCC4)cc1 | ? | 5.01µM | ? | 3.69µM | 12.6µM | 6.31µM
COc1ccc(C(=O)Nc2ccc3c(c2)OCCO3)cc1 | - | - | - | - | 11µM | 11µM
COc1ccc(NC(=O)CSc2nc(-c3cccs3)cc(C(F)(F)F)n2)cc1OC | 4.2µM | 0 | ? | 0 | 0 | 0
CNC(=O)C1CCN(Cc2cc3ccccc3n2Cc2ccccc2C)CC1 | ? | 0 | 0 | 0 | 0 | 0
Cc1ccccc1Nc1nn2c(=O)c3ccc(C(=O)NCc4ccccc4)cc3nc2s1 | ? | 0 | 0 | 0 | 0 | 0
SMILES | PMP22 txn prim | OvCa metastasis | S16 viability | mTORC1 inh | p53null 32C kill | p53null 39C tox
O=C(c1ccc(F)cc1)N1CCC[C@H](c2nc(-c3ccc(F)cc3)no2)C1 | - | 0 | - | - | - | -
CCCOc1cccc(C2c3c(-c4ccccc4O)n[nH]c3C(=O)N2Cc2ccco2)c1 (configuration not stated) | ? | ? | 0 | 15µM | 0 | 18µM
O=S(=O)(c1cccc(C(F)(F)F)c1)n1c(/C=C/c2ccccc2)nc2ccccc21 | ? | 0 | ? | 0 | 15.8µM | ?
Cc1ccc(CSc2nc3cccnc3n2Cc2ccc(C(=O)NCCc3cccs3)cc2)cc1 | ? | 0 | 0 | 0 | 4.47µM | 3.98µM
O=C(CCS(=O)(=O)c1ccccc1)N(Cc1cccnc1)c1nc2ccc(F)cc2s1 | 10.6µM | ? | 4.47µM | ? | ? | 0
CCOC(=O)c1ccccc1NC(=O)N1CCc2c(sc(C)c2CC)C1c1ccccc1 (configuration not stated) | ? | 0 | 0 | 0 | 0 | 0
CN(C)C(=O)c1ccc(S(=O)(=O)c2ccc(NC(=O)[C@@](C)(O)C(F)(F)F)c(Cl)c2)cc1 | - | 0 | - | - | - | -
Cn1cnc(=N)c2[nH]cnc21 | - | 0 | - | - | - | -
Cc1nn(-c2ccccc2Cl)c(Cl)c1/C=N/Nc1cccc(C(=O)O)c1 | - | - | - | - | 10µM | 14µM
COC(=O)c1c(C)oc2ccc(N(C(=O)c3ccncc3)S(=O)(=O)c3ccc(OC)cc3)cc12 | 5.3µM | 0 | ? | ? | 0 | ?
CC(=O)c1cccc(NS(=O)(=O)c2ccc3[nH]c4c(c3c2)CCCCC4)c1 | ? | 0 | ? | ? | 0 | ?
Brc1ccc(Nc2c3c(nc4nncn24)CCC3)cc1 | ? | 0 | 0 | 5.8µM | 0 | 0
O=C(NC1CC1)c1ccc(Cn2c(SCc3ccccc3F)nc3cccnc32)cc1 | ? | 0 | ? | 0 | ? | 12.6µM
Cc1cccc(NC(=O)CSc2nc3c(sc4ccccc43)c(=O)n2CCCC(=O)NC2CCCC2)c1 | 0 | 0 | 0 | 0 | 0 | 0
Cc1ccc2[nH]c(=O)c3cc(C(=O)NCCCN4CCC(C)CC4)sc3c2c1 | ? | ? | ? | 3.29µM | 0 | ?
Clc1cccc(-n2ncc3c(N4CCCCCC4)ncnc32)c1 | 0 | 0 | 0 | 0 | ? | 0
CCOc1ccccc1NC(=O)c1c(NCc2ccc(C)o2)sc2c1CCC(C)C2 (configuration not stated) | 0 | ? | 0 | 0 | 0 | 0
CCOc1cc2c(c(F)c1OCC)C(=N)N(CC(=O)c1cc(N3CCOCC3)c(OC)c(C(C)(C)C)c1)C2 | - | 0 | - | - | - | -
CC[C@H](CC[C@@H](C)[C@H]1CC[C@H]2[C@@H]3CC=C4C[C@@H](O)CC[C@]4(C)[C@@H]3CC[C@]12C)C(C)C | - | 0 | - | - | - | -
CCn1c(C)cc(/C=C2/SC(=S)NC2=O)c1C | - | - | - | - | 18µM | -
COc1ccc(C)cc1S(=O)(=O)NCC(c1cccs1)S(=O)(=O)c1ccc(C)cc1 (configuration not stated) | ? | 0 | 25µM | 0 | 0 | 0
CC1=C(C(=O)Nc2ccccc2)C(c2ccc(F)cc2)n2nc(SCc3cc(C)ccc3C)nc2N1 (configuration not stated) | 0 | 0 | 0 | 0 | 0 | 0
Cc1cc(OCCCn2c(CCNC(=O)C3CCCCC3)nc3ccccc32)ccc1Cl | ? | ? | ? | 0 | ? | 25µM
CC(Sc1nc2ccccc2n1C)C(=O)NC(c1ccccc1)c1ccccc1 (configuration not stated) | - | - | - | - | 0 | 0
CC(C)c1nn(-c2c(Cl)cccc2Cl)c2nc(Cc3ccc(OCCO)cc3)[nH]c(=O)c12 | - | 0 | - | - | - | -
COc1ccccc1NC(=O)C1=C(C)Nc2nc(SCc3cc(C)ccc3C)nn2C1c1ccccc1 (configuration not stated) | 16.8µM | 0 | 10µM | 0 | 0 | 0
COc1cc(Nc2ncc3c(n2)-c2ccc(Cl)cc2C(c2c(F)cccc2OC)=NC3)ccc1C(=O)O | - | 0 | - | - | - | -

High-throughput results (PubChem)
